Our source for the outcome and AC50 values is PubChem BioAssay (EPA / NIEHS).

What is called AC50 is the concentration giving half of the maximal activity seen.

Assay [1] can be described thus: TOX21_p53_BLA_p2_viability: Viability Assessment in the Tox21 HCT-116 p53 Agonism Beta-lactamase Assay, Phase 2 (AID 2283591).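 Further: compound exposure lasted 16 h at 37 °C; actives lower the ATP signal meaning cytotoxicity.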 A digest of the protocol: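 HCT116 p53-bla cells, 4000/well, dosed after 5 h plating (217-fold dilution of DMSO stocks) and incubated 16 h at 37C. Viability taken as cellular ATP by CellTiter-Glo luminescence after 30 min RT; signal loss marks cytotoxicity.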

Assay [2] has as its target Cellular tumor antigen p53 (Homo sapiens) (UniProt P04637). The experiment in a line: TOX21_p53_BLA_p2_ratio: Tox21 HCT-116 p53 Agonism Beta-lactamase Assay, Ratio, Phase 2 (AID 2283592). The method in brief: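 Cleaved-to-uncleaved substrate ratio (460 vs 530 nm) measured in HCT116 cells with an inducible beta-lactamase reporter linked to p53 activity. Compounds incubated 16 h at 37C before 2 h room-temperature CCF4-AM loading.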

Assay [3] is described as follows: TOX21_p53_BLA_p3_viability: Viability Assessment in the Tox21 HCT-116 p53 Agonism Beta-lactamase Assay, Phase 3 (AID 2283593).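 Further: cells exposed to compound for 16 h before reading.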 The method in brief: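 HCT116 cells, 4000/well, dosed 5 h after plating by pin transfer (217-fold dilution from DMSO stock) and incubated 16 h at 37C, 5% CO2. Viability read as ATP luminescence with CellTiter-Glo after 30 min at room temperature.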

Assay [4] concerns the target Cellular tumor antigen p53 (Homo sapiens) (UniProt P04637). Kind of assay: TOX21_p53_BLA_p3_ratio: Tox21 HCT-116 p53 Agonism Beta-lactamase Assay, Ratio, Phase 3 (AID 2283596). A digest of the protocol:
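Cells were seeded at 4000/well, rested 5 h at 37C, then dosed with DMSO compound solutions (217-fold dilution) for 16 h. CCF4-AM substrate was loaded for 2 h at room temperature, and the 460/530 nm emission ratio was fitted for gain of signal versus DMSO.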

For assay [5] the target is unchanged. Kind of assay: TOX21_p53_BLA_p5_ratio: Tox21 HCT-116 p53 Agonism Beta-lactamase Assay, Ratio, Phase 5 (AID 2283599). A digest of the protocol:
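HCT-116 p53-bla cells (4000/well) plated 5 h, dosed with compound (217-fold DMSO dilution) for 16 h at 37 C; CCF4-AM substrate 2 h at room temperature. Activity is the 460/530 nm emission ratio (405 nm excitation), fitted in gain-of-signal direction versus DMSO.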

Assay [6] is described as follows: TOX21_p53_BLA_p4_viability: Viability Assessment in the Tox21 HCT-116 p53 Agonism Beta-lactamase Assay, Phase 4 (AID 2283597).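 Further: hits lower the luminescence signal meaning cytotoxicity.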 A digest of the protocol: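 Viability is taken as cellular ATP: after 16 h compound exposure of HCT116 cells and a 2 h room-temperature CCF4-AM substrate step, CellTiter-Glo reagent is added and luminescence is measured 30 min later.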
Assay [7] addresses Cellular tumor antigen p53 (Homo sapiens) (UniProt P04637). The experiment in a line: TOX21_p53_BLA_p4_ratio: Tox21 HCT-116 p53 Agonism Beta-lactamase Assay, Ratio, Phase 4 (AID 2283601). A digest of the protocol:
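HCT-116 p53 beta-lactamase reporter cells (4000/well) preincubated 5 h, then compound (217-fold dilution of DMSO stock) for 16 h at 37C. CCF4-AM substrate added 2 h at room temperature; 460/530 nm emission ratio fitted upward versus DMSO.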

A short description of assay [8]: TOX21_p53_BLA_p5_viability: Viability Assessment in the Tox21 HCT-116 p53 Agonism Beta-lactamase Assay, Phase 5 (AID 2283600). The method in brief:
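Viability is taken from cellular ATP content, measured by luciferase luminescence in the same wells after the beta-lactamase ratio read. Cells are seeded at 4000 per well and exposed to DMSO-dissolved compounds, diluted 217-fold, for 16 h.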

Assay [9] is described as follows: ACEA_ER_AUC_viability: ACEA Biosciences xCELLigence Real-Time Cell Analysis on Estrogen Receptor Agonism for Viability (AID 2283782).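 Further: hit means loss of impedance signal meaning reduced cell growth or viability.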 A digest of the protocol: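 Read-out: real-time electrical impedance (RT-CES) area under curve, loss of signal taken as reduced viability, normalized to DMSO baseline. T-47D cells, charcoal-stripped serum medium, compounds up to 100 uM final, continuous exposure, 80 h.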

Assay [10] has as its target Thyroid hormone receptor alpha (Rattus norvegicus) + Thyroid hormone receptor beta (Rattus norvegicus) (UniProt P18113+P63059). Kind of assay: TOX21_TR_LUC_GH3_Agonist_Followup: Tox21 GH3 Thyroid Hormone Receptor Agonism Luciferase Follow-Up Assay (AID 2283939). A digest of the protocol:
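Agonist-mode confirmatory run: 15 concentrations (5 nM to 92 uM final) on GH3 rat pituitary cells, 24 h at 37C/5% CO2, T3 as positive control. Luminescence read with ONE-Glo after 30 min.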

For assay [11], the target named is THRA (gene 7067) (UniProt P10827). Kind of assay: TOX21_TRA_COA_Agonist_Followup_ratio: Tox21 Thyroid Hormone Receptor alpha Agonism through Coactivator Recruitment Follow-Up Assay, Ratio (AID 2283948; active means hit-call score of the fitted dose curve at least 0.9, where 1 is the maximum; inactive means score below 0.9). A digest of the protocol: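 First, compound was incubated with 2.5 nM GST-TRα LBD in 0.10% BSA. Next, 200 nM fluorescein-SRC-2 and 2 nM Tb-anti-GST antibody were added. Finally, the 520:495 nm ratio was normalized to DMSO and T3 controls.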
Sequence of THRA (gene 7067) (P10827 whole entry, looked up, the tested form may be a part): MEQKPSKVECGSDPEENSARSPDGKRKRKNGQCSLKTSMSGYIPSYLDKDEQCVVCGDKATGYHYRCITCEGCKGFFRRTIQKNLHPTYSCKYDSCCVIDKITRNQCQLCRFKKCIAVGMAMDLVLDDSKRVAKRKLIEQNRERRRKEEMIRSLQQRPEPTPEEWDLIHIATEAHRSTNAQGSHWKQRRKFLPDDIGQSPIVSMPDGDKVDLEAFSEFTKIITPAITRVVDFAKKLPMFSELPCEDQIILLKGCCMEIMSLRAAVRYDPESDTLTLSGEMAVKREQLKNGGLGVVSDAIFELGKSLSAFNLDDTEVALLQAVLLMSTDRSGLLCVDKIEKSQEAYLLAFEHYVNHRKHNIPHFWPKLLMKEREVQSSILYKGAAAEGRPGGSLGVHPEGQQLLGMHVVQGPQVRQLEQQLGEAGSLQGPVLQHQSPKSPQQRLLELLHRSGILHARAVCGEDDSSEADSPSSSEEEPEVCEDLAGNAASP

The target in assay [12] is THRB (gene 7068) (UniProt P10828). Kind of assay: TOX21_TRB_BLA_Agonist_Followup_ratio: Tox21 Thyroid Hormone Receptor beta Agonism Beta-lactamase (BLA) Follow-Up Assay, Ratio (AID 2283954). A digest of the protocol:
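Agonist mode: compounds (11-point, triplicate) incubated 18 h with HEK293T cells carrying GAL4-DBD/human TRβ-LBD and UAS-β-lactamase. Blue/green (460/530 nm) FRET ratio read after 2 h CCF4-AM loading; CellTiter-Glo viability run in the same plates.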

Assay [13] in a line: TOX21_TRB_BLA_Agonist_Followup_viability: Viability Assessment in the Tox21 Thyroid Hormone Receptor beta Agonism Beta-lactamase (BLA) Follow-Up Assay (AID 2283956). The method in brief: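 Viability was read as CellTiter-Glo luminescence in the same wells as the TRb-bla agonist read-out. HEK293T GAL4-TRb LBD cells were treated for 18 h (37C, 5% CO2) at 11 concentrations in triplicate. Fits were bidirectional versus DMSO baseline.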

In assay [14] the target is THRB (gene 7068) (UniProt P10828). Kind of assay: TOX21_TRB_COA_Agonist_Followup_ratio: Tox21 Thyroid Hormone Receptor beta Agonism through Coactivator Recruitment Follow-Up Assay, Ratio (AID 2283963; active means hit-call score of the fitted dose curve at least 0.9, where 1 is the maximum; inactive means score below 0.9). The method in brief:
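First, the GST-fused TRβ ligand-binding domain (5.0 nM) was incubated with test compound in 0.10% BSA. Next, fluorescein-tagged SRC-2 peptide (200 nM) and terbium anti-GST antibody (2 nM) were added. Finally, TR-FRET emission ratios were normalized against DMSO and T3 controls.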

In assay [15] the target is Retinoic acid receptor RXR-alpha (Homo sapiens) (UniProt P19793). Kind of assay: TOX21_TR_RXR_BLA_Agonist_Followup_ratio: Tox21 Thyroid Hormone Receptor beta Retinoid X Receptor alpha (RXRa) Agonism Beta-lactamase (BLA) Follow-Up Assay, Ratio (AID 2283968). The method in brief:
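Read-out: blue/green (460:530 nm) FRET ratio from cleaved vs uncleaved CCF4 substrate, fitted for gain of signal relative to DMSO. Cells: HEK293T with RXRa-UAS-bla reporter; 16 h compound exposure, 11 concentrations, triplicate.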

Assay [16] is described as follows: TOX21_TR_RXR_BLA_Agonist_Followup_viability: Viability Assessment in the Tox21 Thyroid Hormone Receptor beta Retinoid X Receptor alpha (RXRa) Agonism Beta-lactamase (BLA) Follow-Up Assay (AID 2283970). A digest of the protocol: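 CellTiter-Glo ATP quantitation as viability read-out in RXRa-bla HEK293T cells (2,500/well, charcoal-stripped 2% FBS medium), 16h compound incubation at 37C. Loss of signal versus DMSO taken as cytotoxicity, analyzed by bidirectional curve fitting.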

Assay [17] is described as follows: CCTE_Harrill_HTTr_Viability_MCF7: CCTE's 6-hour Cell Viability Assessment for the High-Throughput Transcriptomics (HTTr) Platform, in MCF-7 cells cultured in DMEM + 10% fetal bovine serum, Harrill Lab (AID 2284010; active means hit-call score of the fitted dose curve at least 0.9, where 1 is the maximum; inactive means score below 0.9). The method in brief: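 PI exclusion, high-content imaging; 8-pt dilution series, 6 h exposure; bidirectional fit vs DMSO (neg. ctrl/baseline); gain of signal = loss of membrane integrity.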

Assay [18] in a line: CCTE_Harrill_HTTr_Apoptosis_MCF7: CCTE's 6-hour Apoptosis Assessment for the High-Throughput Transcriptomics (HTTr) Platform, in MCF-7 cells cultured in DMEM + 10% fetal bovine serum, Harrill Lab (AID 2284011; active means hit-call score of the fitted dose curve at least 0.9, where 1 is the maximum; inactive means score below 0.9). A digest of the protocol:
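Cells are dosed with test chemicals at eight concentrations and imaged 6 hours later for caspase-3/7 activity using a green fluorogenic detection reagent. Activity is fitted in both directions against DMSO controls.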

The nature of assay [19]: CCTE_Harrill_HTTr_CellCount_MCF7: CCTE's Cell Proliferation Assessment for the High-Throughput Transcriptomics (HTTr) Platform, Harrill Lab (AID 2284012).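 Further: count of Hoechst-stained nuclei per well by high-content imaging in MCF-7 cells; cells exposed to compound for six hours; intended direction is loss of nuclei count meaning fewer cells.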 The method in brief:
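Readout: Hoechst nuclear count by high-content imaging. MCF-7, 8-point dilution series, 6 h exposure. Bidirectional fit vs DMSO baseline.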

Assay [20] has as its target THRA (gene 7067) (UniProt P10827). Kind of assay: TOX21_TRA_COA_Antagonist_Followup_ratio: Tox21 Thyroid Hormone Receptor alpha Antagonism through Coactivator Recruitment Follow-Up Assay, Ratio (AID 2283953). A digest of the protocol:
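We measured antagonism of T3-type coactivator recruitment using a TR-FRET ratio (emission 520 and 495 nm) between a Tb-labelled anti-GST antibody on TRα LBD (2.5 nM) and SRC-2 peptide (200 nM). Activity was scaled between DMSO and T3 wells.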

Assay [21] can be described thus: TOX21_TRB_BLA_Antagonist_Followup_viability: Viability Assessment in the Tox21 Thyroid Hormone Receptor beta Antagonism Beta-lactamase (BLA) Follow-Up Assay (AID 2283961). The method in brief: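 Cytotoxicity is measured in parallel with the antagonist-mode TRβ beta-lactamase screen, using ATP-coupled luciferase luminescence. Engineered HEK293T cells are treated for 18 h with 11-point compound series in triplicate.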

Assay [22] concerns the target THRB (gene 7068) (UniProt P10828). The experiment in a line: TOX21_TRB_COA_Antagonist_Followup_ratio: Tox21 Thyroid Hormone Receptor beta Antagonism through Coactivator Recruitment Follow-Up Assay, Ratio (AID 2283967). The method in brief:
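GST-TRb LBD 5.0 nM + 0.10% BSA, compound added; fluorescein-SRC-2 peptide 200 nM, Tb-anti-GST Ab 2 nM. TR-FRET, ex 340 / em 520:495 ratio. Norm: DMSO 0%, T3 100%.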

Assay [23] addresses Retinoic acid receptor RXR-alpha (Homo sapiens) (UniProt P19793). Kind of assay: TOX21_TR_RXR_BLA_Antagonist_Followup_ratio: Tox21 Thyroid Hormone Receptor beta Retinoid X Receptor alpha (RXRa) Antagonism Beta-lactamase (BLA) Follow-Up Assay, Ratio (AID 2283972). The method in brief:
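Antagonist mode used GAL4 UAS-driven beta-lactamase in HEK293T cells expressing RXRa, treated for 16 h with compound concentration series. Activity was taken from the blue/green (460:530 nm) ratio of cleaved to uncleaved substrate.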

SMILES strings stand for the structures. Results filed as inconclusive are left out. Calls of active or inactive are those of the source. How the source made its calls, unless noted: active means hit-call score of the fitted dose curve at least 0.9, where 1 is the maximum; inconclusive means response in the unintended direction; inactive means score below 0.9.

Sequence of Cellular tumor antigen p53 (Homo sapiens) (P04637 whole entry, looked up): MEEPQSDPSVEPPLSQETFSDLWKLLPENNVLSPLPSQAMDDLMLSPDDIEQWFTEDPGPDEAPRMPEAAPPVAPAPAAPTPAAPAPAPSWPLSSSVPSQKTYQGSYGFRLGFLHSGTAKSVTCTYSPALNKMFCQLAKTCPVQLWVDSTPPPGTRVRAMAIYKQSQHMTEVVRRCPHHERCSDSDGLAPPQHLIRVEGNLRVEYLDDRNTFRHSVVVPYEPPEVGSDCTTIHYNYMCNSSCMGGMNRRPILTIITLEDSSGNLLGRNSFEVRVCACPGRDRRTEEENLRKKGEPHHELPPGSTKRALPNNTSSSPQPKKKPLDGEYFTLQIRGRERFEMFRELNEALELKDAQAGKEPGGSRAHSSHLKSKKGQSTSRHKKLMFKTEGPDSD
Sequence of THRB (gene 7068) (P10828 whole entry, looked up, the tested form may be a part): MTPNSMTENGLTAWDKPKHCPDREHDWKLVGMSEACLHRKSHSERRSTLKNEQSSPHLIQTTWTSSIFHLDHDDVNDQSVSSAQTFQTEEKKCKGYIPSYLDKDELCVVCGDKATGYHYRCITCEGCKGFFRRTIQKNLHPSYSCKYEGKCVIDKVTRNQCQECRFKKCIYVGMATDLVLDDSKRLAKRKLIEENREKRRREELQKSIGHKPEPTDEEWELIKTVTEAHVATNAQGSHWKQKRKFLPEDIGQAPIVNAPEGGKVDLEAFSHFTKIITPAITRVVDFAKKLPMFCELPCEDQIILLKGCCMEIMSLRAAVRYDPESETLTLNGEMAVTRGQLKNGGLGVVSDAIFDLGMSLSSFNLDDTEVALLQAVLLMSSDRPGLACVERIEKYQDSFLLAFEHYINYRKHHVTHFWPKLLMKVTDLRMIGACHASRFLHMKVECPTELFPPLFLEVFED
Sequence of Retinoic acid receptor RXR-alpha (Homo sapiens) (P19793 whole entry, looked up, the tested form may be a part): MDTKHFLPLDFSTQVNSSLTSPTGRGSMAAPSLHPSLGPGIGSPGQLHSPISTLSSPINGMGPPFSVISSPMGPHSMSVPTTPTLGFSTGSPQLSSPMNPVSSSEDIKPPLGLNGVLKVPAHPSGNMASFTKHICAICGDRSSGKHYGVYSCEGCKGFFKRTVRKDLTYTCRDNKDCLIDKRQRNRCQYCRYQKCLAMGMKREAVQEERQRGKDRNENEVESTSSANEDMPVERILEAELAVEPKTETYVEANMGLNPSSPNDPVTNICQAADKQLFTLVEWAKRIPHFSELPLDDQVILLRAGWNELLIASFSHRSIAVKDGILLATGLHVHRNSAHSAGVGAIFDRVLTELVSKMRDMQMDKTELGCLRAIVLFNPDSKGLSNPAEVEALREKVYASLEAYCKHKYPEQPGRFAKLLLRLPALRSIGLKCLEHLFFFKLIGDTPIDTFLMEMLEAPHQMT
Sequence of Thyroid hormone receptor alpha (Rattus norvegicus) + Thyroid hormone receptor beta (Rattus norvegicus) (P63059 whole entry, looked up): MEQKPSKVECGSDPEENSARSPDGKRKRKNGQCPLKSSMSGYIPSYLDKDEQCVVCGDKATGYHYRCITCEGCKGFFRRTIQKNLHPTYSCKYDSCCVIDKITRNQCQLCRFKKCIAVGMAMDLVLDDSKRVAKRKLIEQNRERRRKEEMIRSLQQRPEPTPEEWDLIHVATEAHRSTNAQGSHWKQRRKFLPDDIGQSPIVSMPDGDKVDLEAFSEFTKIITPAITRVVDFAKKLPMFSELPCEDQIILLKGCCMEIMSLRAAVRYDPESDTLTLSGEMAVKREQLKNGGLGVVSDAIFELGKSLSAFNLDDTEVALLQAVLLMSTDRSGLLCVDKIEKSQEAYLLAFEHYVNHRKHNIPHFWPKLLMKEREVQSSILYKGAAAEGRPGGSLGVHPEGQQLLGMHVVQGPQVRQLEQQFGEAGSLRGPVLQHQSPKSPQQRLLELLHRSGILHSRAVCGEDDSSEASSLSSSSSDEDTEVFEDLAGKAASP
Sequence of Thyroid hormone receptor alpha (Rattus norvegicus) + Thyroid hormone receptor beta (Rattus norvegicus) (P18113 whole entry, looked up): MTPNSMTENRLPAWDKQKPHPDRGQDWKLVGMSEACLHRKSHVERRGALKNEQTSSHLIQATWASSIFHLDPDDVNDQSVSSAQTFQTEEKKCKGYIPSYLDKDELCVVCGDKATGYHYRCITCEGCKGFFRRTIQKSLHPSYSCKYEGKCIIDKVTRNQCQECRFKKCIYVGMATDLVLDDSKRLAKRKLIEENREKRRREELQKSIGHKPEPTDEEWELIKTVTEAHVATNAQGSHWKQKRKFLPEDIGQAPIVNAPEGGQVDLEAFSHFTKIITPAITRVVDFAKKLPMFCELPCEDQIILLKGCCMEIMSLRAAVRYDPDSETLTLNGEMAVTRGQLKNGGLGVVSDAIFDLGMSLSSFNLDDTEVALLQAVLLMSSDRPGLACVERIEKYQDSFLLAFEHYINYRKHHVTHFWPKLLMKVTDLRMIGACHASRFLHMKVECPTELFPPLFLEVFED

Turning to `CCNC1(c2cccs2)CCCCC1=O` (configuration not stated), the outcome in assay [1], in assay [2], in assay [3], in [4] and in assay [5] was inactive.

Regarding `CC(=O)Nc1cc([As](=O)(O)O)ccc1O`, the result in assay [1], in [2], in assay [3], in assay [4], in assay [6] and in [5] was inactive. Further, the outcome in [7] was inactive.

As to `CC(C)OC(=O)Cc1ccccc1`, the outcome in assay [1], in assay [2], in assay [3], in assay [4], in [6] and in assay [5] was inactive. Besides, the result in assay [7] was inactive.

For `Clc1ccc(-c2ccc(Cl)c(Cl)c2Cl)c(Cl)c1Cl`, the call in assay [1], in [2], in assay [3], in [4], in assay [6] and in assay [5] was inactive. For the same compound, the outcome in assay [7] was inactive.

In the case of `CNC(=O)ON=C(CSC)C(C)(C)C`, the result in [1], in [2], in assay [3], in assay [4], in assay [6] and in assay [5] was inactive. Also, the compound was called inactive in assay [8], in [9], in assay [10], in assay [11], in [12] and in [13]. The outcome in assay [14], in assay [15], in [16], in assay [17], in assay [18] and in assay [19] was inactive.

For `CC(C)CC(C)N` (configuration not stated), the result in assay [1], in [2], in assay [3], in [4], in [6] and in [5] was inactive. Besides, the result in [7] was inactive.

Consider `C[C@]12CCC(=O)C[C@@H]1CC[C@@H]1[C@@H]2CC[C@@]2(C)[C@H]1CC[C@]2(C)O`, for which the compound was called inactive in assay [1], in [2], in assay [3], in assay [4], in assay [6] and in [8]. The result in [7] was inactive.

For `O=c1oc2ccccc2c(O)c1Cc1c(O)c2ccccc2oc1=O`, the half-maximal activity concentration (AC50) is 8.02 µM (active) in assay [1]; 6.79 µM (active) in [2]; 0.819 µM (active) in assay [3]; 1.07 µM (active) in assay [4]; 3.3 µM (active) in assay [6]; 3.93 µM (active) in assay [5]. In addition, in [7], the half-maximal activity concentration (AC50) is 3.95 µM (active). Also, the result in assay [20], in [21], in assay [22] and in [23] was inactive.

Consider `Cc1ccccc1-n1c(C)nc2ccccc2c1=O`, for which the call in assay [1], in assay [2], in assay [3], in [4], in assay [6] and in assay [5] was inactive. Besides, the outcome in assay [7] was inactive.

As to `C[C@]12C[C@H]3S[C@H]3C[C@@H]1CC[C@@H]1[C@@H]2CC[C@]2(C)[C@@H](O)CC[C@@H]12`, the result in assay [1], in assay [2], in [3], in assay [4], in [6] and in [8] was inactive.
